Common to all, as to format: functional
In experiment [1] the target is Solute carrier family 2, facilitated glucose transporter member 1 (Homo sapiens) (UniProt P11166). Nature of the experiment: ST_JUDE_LEISH: Cytotoxicity at 2uM final concentration against transgenic Leishmania Mexicana promastigotes LmGLUT1 that are glucose transport deficient and complemented with the human glucose transporter GLUT1. Activity is measured by DNA content using SYBR green in vitro.

Experiment [2] has as its target Hexose transporter 1 (Plasmodium falciparum) (UniProt O97467). Nature of the experiment: ST_JUDE_LEISH: Cytotoxicity at 2uM final concentration against transgenic Leishmania Mexicana promastigotes LmPfHT that are glucose transport deficient and complemented with the Plasmodium falciparum hexose transporter. Activity is measured by DNA content using SYBR green in vitro.

For experiment [3], the target named is Glucose transporter (Leishmania mexicana) (UniProt O61059). The experiment is described as follows: ST_JUDE_LEISH: Cytotoxicity at 2uM final concentration against transgenic Leishmania Mexicana promastigotes LmGT2 that are glucose transport deficient and complemented with the L. Mexicana glucose transporter 2. Activity is measured by DNA content using SYBR green in vitro.

Chain of Solute carrier family 2, facilitated glucose transporter member 1 (Homo sapiens) (P11166 whole entry): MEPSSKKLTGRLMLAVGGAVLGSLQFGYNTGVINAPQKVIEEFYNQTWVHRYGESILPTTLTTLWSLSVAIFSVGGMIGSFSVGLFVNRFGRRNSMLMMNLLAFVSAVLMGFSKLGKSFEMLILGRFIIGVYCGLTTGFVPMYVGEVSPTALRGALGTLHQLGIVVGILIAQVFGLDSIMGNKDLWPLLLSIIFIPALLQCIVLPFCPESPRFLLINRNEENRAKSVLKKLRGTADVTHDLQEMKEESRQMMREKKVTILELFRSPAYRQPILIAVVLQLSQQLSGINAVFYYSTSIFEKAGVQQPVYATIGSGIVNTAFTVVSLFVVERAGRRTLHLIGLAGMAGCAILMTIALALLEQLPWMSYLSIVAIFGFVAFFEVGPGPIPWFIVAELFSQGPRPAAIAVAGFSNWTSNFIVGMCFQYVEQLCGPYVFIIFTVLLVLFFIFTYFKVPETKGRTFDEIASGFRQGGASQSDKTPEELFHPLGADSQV

`COCCOc1ccc(Nc2nccc(-c3c(-c4cccc(NC(=O)c5c(F)cccc5F)c4)nn4ccccc34)n2)cc1F`: the inhibition came out at 7.82% in experiment [1], 10.9% in experiment [2] and 1.25% in experiment [3].
Consider `CC1(C)CC(=O)c2c(O)cc(OCc3ccncc3)cc2O1`, for which the inhibition in experiment [1] was 2.92%; in experiment [2], 0.56%; in experiment [3] it was 0.66%.
Regarding `c1ccc(Oc2ccc(Nc3ccnc4cc(-c5ccc(CNCCN6CCOCC6)o5)ccc34)cc2)nc1`, the inhibition in experiment [1] came to 2.93%; in experiment [2], 2.52%; in experiment [3] it was 2.3%.
For `COc1c(C2CCN(CCCCNC(=O)c3ccc(-c4ccc(C#N)cc4)c(O)c3)CC2)ccc2c1CCCC2`, the inhibition was -0.29% in experiment [1], -0.43% in experiment [2] and 0.55% in experiment [3].
For `CC[C@H](C)CNC(=O)c1ccnc(-c2ccc(CN3CCC(N4CCCC4)CC3)cc2)c1`, the inhibition came out at 1.51% in experiment [1], 0.38% in experiment [2] and 0.35% in experiment [3].
Take `COc1cc2nc(N3CCN(c4cc(C)ccc4C)CC3)nc(N)c2cc1OC`: the inhibition in experiment [1] is 1.13%; in experiment [2] it was 0.08%; in experiment [3] it was 0.51%.
For `COc1ccc(-n2ncc(C(=O)N3CCC4(C3)C(=O)N(c3ccccc3)c3ccccc34)c2C)cc1` (stereo unspecified), the inhibition in experiment [1] amounted to 1.9%; in experiment [2], 2.74%; in experiment [3], 0.94%.
The corresponding values for `COc1ccc2c(CCNc3nc(SC)ncc3C(=O)NCCc3ccc(F)cc3)c[nH]c2c1` are 2.09%, 0.58% and 1.11%.
For the molecule `CNC(=O)c1cnc(Nc2ccc(N3CCN(C)CC3)c(C)c2)nc1NC`, the inhibition in experiment [1] is -0.78%; in experiment [2], -3.69%; in experiment [3] it was 3.79%.
The corresponding values for `CCc1ccc(CN(Cc2ccc(C)cc2)Cc2ccc(NC(C)=O)cc2)cc1` are 2.72%, 3.95% and 2.91%.
The corresponding values for `Cc1ccc(NS(=O)(=O)c2cccs2)cc1-c1cccc(C(=O)Nc2ccc(F)cc2)c1` are 2%, 3.65% and 1.16%.
Regarding `O=C(Nc1ccc(-c2nc3ccccc3[nH]2)cc1)c1cncc(Br)c1`, the results for the inhibition in experiment [1], in experiment [2] and in experiment [3] were 4.2%, 2.44% and 1.81%, respectively.

These data come from ChEMBL document CHEMBL3433997, “St. Jude Leishmania screening dataset” (2016).
